# Assay results as given in PubChem BioAssay (NCI).
# The panel holds about 83,000 compounds, 20% with a hit somewhere; the sample as a whole holds those more often.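 Cell lines were cultured in 96-well plates, exposed to a single compound concentration, and assessed for percent growth 48 hours later.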 Unmarked numbers belong to inactive results. Active and inactive are the calls of the source.
# Tested on: KM12 colon
# Test: NCI-60 one-dose screen, 48 h (100 = growth as untreated, 0 = no growth, -100 = all killed)
# Conditions: 10 µM unless noted
# Protocol: Growth inhibition of the KM12 human tumor cell line is measured as a screen for anti-cancer activity. Cells are grown in 96 well plates and exposed to the test compound for 48 hours. Compounds are tested at a single concentration, which is 10^-5 M for most compounds. The reported endpoint is percent growth (GI% or GIPRCNT), where numbers from 0 - 100% represent growth inhibition, and numbers from -100% - 0 represent cell death. For example, a value of 40 represents 60% growth inhibition. A value of 0 means no net growth occurred over the course of the experiment. A value of -40 indicates 40% of cells at the beginning of the experiment died by the end of the experiment. A value of -100 means all cells are dead at the end of the experiment.
# NCI-60 Human Tumor Cell Lines Screen was performed using the standard one-dose NCI protocol, which is described in more detail at https://dtp.cancer.gov/discovery_development/nci-60/default.htm.
# Compounds with GIPRCNT values below 10 were considered active. Activity score was based on GIPRCNT using the following formula: […]
# Score is 0 for GIPRCNT values of 100 or above, 50 for GIPRCNT values of 0, and 100 for GIPRCNT values of -100.
row,SMILES,growth
1,COc1cccc(OC)c1Oc1c(-c2nc3ccccc3s2)c(C)nn1-c1ccccc1,59.7%
2,C#CC#CC#CC#CC#CC#CC#CC#CC[C@H]1OC[C@@H](COC(=O)O[C@@H](C(=O)O[C@H]2C[C@@]3(O)[C@@H](OC(=O)c4ccccc4)[C@@H]4[C@]5(OC(C)=O)CO[C@@H]5C[C@H](O)[C@@]4(C)C(=O)[C@H](OC(C)=O)C(=C2C)C3(C)C)[C@@H](NC(=O)c2ccccc2)c2ccccc2)O1,16.7%
3,Oc1c(I)cc(-c2nc3ccccc3s2)cc1CN(Cc1ccccn1)Cc1ccccn1,28.4%
4,Cc1ccc(-c2nc(C#N)c(S(=O)(=O)NCCO)o2)cc1,88%
5,CCOC(=O)C1CCN(c2ccc(N3C[C@@H](CNCc4ccc(C(=N)N)cc4)OC3=O)cc2)CC1,98.7%
6,COc1ccc(-c2ccc(=O)oc2C#Cc2cc(OC)c(OC)c(OC)c2)cc1O,3.09% (active)
7,O=C(/C=C/C12c3ccccc3C(c3ccccc31)C1C(=O)NC(=O)C12)c1ccccn1 (stereo not given),1.06% (active)
8,O=P(O)(O)OCC1OC(n2cnc3c(NCc4ccccc4)ncnc32)C(O)C1O (stereo not given),80.7%
9,COc1ccc(C2=Nc3c/c(=C\c4c(O)[nH]c5cc(Cl)ccc45)ccc3=N2)cc1,49.5%
10,C#CCn1cnc2c(Nc3cccc(NC(=O)CCl)c3)ncnc21,37.7%
11,CCOC(=O)c1c(C)nc2c(c1N)CC(=O)N2Cc1cc(OC)c(OC)c(OC)c1,30.1%
12,Cn1cc(-c2nonc2-c2c[nH]c3ccccc23)c2ccccc21,7.64% (active)
13,NC(=O)c1c(NC(=O)c2ccc(Cl)cc2)sc2c1CCC(=O)C2,42.1%
14,Nc1ncnc2c1c(-c1ccc(Oc3ccccc3)cc1)nn2CC1SSCC1O (stereo not given),46.5%
15,O=C1Nc2ccccc2C2c3cccn3-c3ccccc3N12 (stereo not given),62.3%
16,C[C@@H](CO)[C@@H]1CC[C@]2(C(=O)N3CCN(C)CC3)CC[C@]3(C)[C@H](CC[C@@H]4[C@@]5(C)CC[C@H](O)C(C)(C)[C@@H]5CC[C@]43C)[C@@H]12,86%
17,CC(C)c1ccc(-n2c(=S)[nH]c3sc4c(c3c2=O)CCC(=O)C4)cc1,18.6%
18,COc1ccc(C2=NN(C(C)=O)C(c3ccc(Oc4ccnc5cc(Cl)ccc45)c(OC)c3)C2)cc1 (stereo not given),72.9%
19,COc1ccc(C/C(C)=C(\c2ccc(O)cc2)c2ccc(OCCN3CCCC3)cc2)cc1,106%
20,O=C1/C(=C/c2ccc(C(F)(F)F)cc2)COc2ccc(O)c(O)c21,-31.3% (active)

row,SMILES,growth
1,O=C(Nc1nc(C(=O)N2CCN(C(c3ccccc3)c3ccccc3)CC2)cs1)c1ccc(NC2CCCCC2)c([N+](=O)[O-])c1,91.4%
2,O=c1oc2c(cnc3ccccc32)cc1-c1cccs1,105%
3,COC1=CC(c2ccc[nH]2)=N/C1=C\c1[nH]c(C)c(CC(=O)OCc2ccccc2)c1C,-9.28% (active)
4,COc1cc2ncnc(Nc3ccc(F)c(Cl)c3)c2cc1OCC(=O)N1CCN(c2ccc(F)cc2)CC1,100%
5,NNC(=S)N/N=C/c1ccccn1,29.2%
6,N/C(=N\c1nc2ccccc2s1)NC(=NC1CCCCC1)NC1CCCCC1,27.5%
7,COc1ccc(Nc2ncccc2NC(=O)c2cn(Cc3cccc(Oc4ccccc4)c3)nn2)cc1OC,57.6%
8,C=C1C(=O)O[C@H]2[C@H]1CC/C(COC(=O)NCc1ccc(Cn3c(=O)sn(-c4ccc(OC)cc4)c3=O)cc1)=C\CC[C@@]1(C)O[C@@H]21,95.3%
9,O=C(N/N=C/c1ccc([N+](=O)[O-])cc1)c1ccc2nc(-c3ccc(Cl)cc3)[nH]c2c1,13%
10,CCOC(=O)N1CCN(S(=O)(=O)c2oc(-c3ccc(Cl)cc3)nc2C#N)CC1,108%
11,COC(=O)C1=C(C)NC(C)=C(C(=O)OCC(C)C)C1c1ccccc1[N+](=O)[O-] (stereo not given),27.4%
12,CCOC(=O)C1=C(c2ccccc2)N=c2s/c(=C/c3ccc(Br)cc3)c(=O)n2C1c1ccc(O)cc1 (stereo not given),84.4%
13,O=C1/C(=C/c2ccc(C(F)(F)F)cc2)COc2ccc(O)cc21,52.2%
14,CCOC(=O)C/C(=N\Nc1cc(=O)[nH]c2ccc(Cl)cc12)C(=O)OCC,102%
15,O=C(N/N=C/c1ccc(Cl)cc1Cl)c1ccc2nc(-c3ccc(Cl)cc3)[nH]c2c1,-29.1% (active)
16,O=C(O)c1cn(C2CC2)c2cc(N3CCN(C(=O)N/N=C/c4ccccc4)CC3)c(F)cc2c1=O,94.8%
17,CC(C)(C)C(=O)/C=C/c1ccc([N+](=O)[O-])cc1,31.9%
18,O[C@@H](c1cc(C(F)(F)F)nc2c(C(F)(F)F)cccc12)[C@H]1CCCCN1,50.1%
19,Cc1cc(C)cc(Nc2ccc([N+](=O)[O-])c(NCCN3CCOCC3)n2)c1,15.4%
20,O=C(/C=C/c1ccc(Br)cc1)c1ccc(-n2cc(CN3CCN(c4cc5c(cc4F)c(=O)c(C(=O)O)cn5C4CC4)CC3)nn2)cc1,88.8%
